S aureus helic = blocks Staphylococcus aureus DNA helicase; inhibition, % (no concentration beside the values); purified S. aureus helicase, fluorescence unwinding assay; 0.05% of 120,000 active; in the data active = inhibition above about 25%, passing the limit was not always enough;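 note: 0% = mean of negative control wells and 100% = mean of positive control wells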
Sa growth inh = blocks Staphylococcus aureus growth; 0.53% of 170,000 active; relative growth, % (test concentration not listed); S. aureus RN4220 growth, OD600, 20 h, 42 °C; stronger effect = lower value;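 active = relative growth at most 50% at the other temperature and 20+ points below 30 °C, or under 10% at both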
Active calls of the source: *; i = inactive; x = no result shown; ! = not active in a repeat. The full list was thinned out, with hits kept by preference.

SMILES	S aureus helic	Sa growth inh
OC(CNCC1CCCO1)COC(c1ccc(Cl)cc1)c1ccc(Cl)cc1 (stereo not given)	8.0	82.9
CC1=C(C(=O)N(C)C)C(c2ccc(Cl)cc2)NC(=O)N1 (stereo not given)	0.0	101.5
CCCC1CCC(c2ccc(C(=O)CCN(C)C)cc2)CC1 (stereo not given)	20.0	-0.5*
CCOc1ccc(CNC(=O)c2ccc(CS(=O)Cc3ccc(Cl)cc3)o2)cc1 (stereo not given)	x	110.9
COC(=O)c1c(O)c2ccccc2oc1=O	x	101.6
CCCn1cnc2cc(NCc3ccc(Br)cc3)ccc21	5.0	0.3*
CCOC(=O)c1c(-c2ccccc2)csc1N	-12.0	102.5
COc1ccc(-c2cn3c(n2)CCC3)cc1	-14.0	97.3
Cc1sc2nc[nH]c(=S)c2c1-c1ccccc1	11.0	-0.5*
N=C1/C(=C\c2coc3ccccc3c2=O)C(=O)N=C2SC=NN12	i	89.7
CCSc1nsc(NC(=O)Nc2cccc(F)c2)n1	-6.0	-0.7*
CN(Cn1nc(-c2ccc3c(c2)OCO3)oc1=S)C1CCCCC1	2.0	44.9*
CN(C)C1CS(=O)(=O)CC1N(C)C (stereo not given)	-16.0	92.5
O=C1C=C2N(c3ccccc3)CCOC2(O)c2ccccc21 (stereo not given)	11.0	4.8*
O=S(=O)(NCC1COc2ccccc2O1)c1ccc(N2CCOCC2)nc1 (stereo not given)	x	99.7
COc1ccc(-c2csc(Nc3c(C)n[nH]c3C)n2)cc1	-9.0	103.8
CC1(C)CC(CC(=O)N2CCCCC2)(c2ccccc2)CCO1 (stereo not given)	0.0	90.1
O=C1C(=C2NCCN2)CC/C1=C\c1ccco1	-7.0	111.3
CS(=O)(=O)CCC(C(=O)n1nnc2ccccc21)N1C(=O)c2ccccc2C1=O (stereo not given)	16.0	113.8
O=C(NCc1ccccc1)c1nc(S(=O)(=O)Cc2ccc(F)cc2)ncc1Cl	x	14.9
CCC(C)S(=O)(=O)c1oc(-c2ccc(F)cc2)nc1S(=O)(=O)c1ccc(C)cc1 (stereo not given)	28.0	79.9
CNC(=O)/C(=C\c1ccc(OC)cc1)NC(=O)c1ccccc1	16.0	100.3
CCOc1ccccc1NC(=O)C1CCCN(c2ncnc3onc(-c4ccc(F)cc4)c23)C1 (stereo not given)	x	83.8
CC1Cc2cc(S(=O)(=O)N3CCCC3)ccc2N1C(=O)C1CCC1 (stereo not given)	-26.0	99.6
Cn1c(-c2ccccc2)cc(C=Nc2ccccc2)c1O	1.0	4.0*
SMILES	S aureus helic	Sa growth inh
CC(C)Nc1ccc(Nc2ccnc3cc4ccccc4cc23)cc1	67.0*	-1.9*
Cc1ccc(C)c(NC(=O)c2ccccc2)c1	-1.0	85.7
NC(=O)c1c(NC(=O)C2=COCCO2)sc2c1CCCC2	22.0	x
CC1=Nc2ccccc2Sc2c1c(=O)n(-c1ccccc1)c1ccccc21	13.0	1.8*
CCCCN(CC)S(=O)(=O)c1ccc2c(c1)CCN2C(C)=O	21.0	93.9
O=C(/C=C/C=C/c1ccccc1)c1ccc(Cl)cc1	1.0	83.9
CCN1/C(=C/C=C2\SC(=S)N(C)C2=O)Oc2ccccc21	-14.0	88.1
CCc1nc(SC)c(C#N)c2c1CCCC2	-3.0	78.0
CCOc1cc(/C=C2/SC(=N)N(c3nccs3)C2=O)ccc1OCCN1CCOCC1	9.0	8.0*
Cc1ccc(C(C)N)cc1C (stereo not given)	10.0	116.9
Cc1sc2nc(SCC(=O)NC3CCCCC3)[nH]c(=O)c2c1C	4.0	81.4
CC1CC(=O)Nc2ccccc2N1S(=O)(=O)c1ccc(-c2cc(C(F)(F)F)on2)s1 (stereo not given)	x	95.7
c1ccc(-c2ccc3c(c2)c2c4n3CCN=C4CCC2)cc1	8.0	-0.2*
O=C1C2=C(C(=O)N1c1ccc(Br)cc1)C(c1ccccc1)=NCCN2	x	116.1
CCS(=O)(=O)c1ncc(Cl)c(C(=O)Nc2ccc(Cl)cc2)n1	-5.0	1.8*
CC(=O)N1CC(C)Oc2ccc(S(=O)(=O)NC(C)c3ccccc3)cc21 (stereo not given)	29.0	90.5
O=C1N=c2ccccc2=C1c1c(O)[nH]c2ccc(Cl)cc12	-7.0	48.9*
COc1ccc(-n2nc(C(=O)N3CCN(C)CC3)nc2-c2ccccc2)cc1	6.0	88.3
Cc1cccc(C(=O)Sc2cccccc2=O)c1	0.0	-1.0*
NC(=O)NC(CC(=O)Nc1cccc(-c2nnc3n2CCCCC3)c1)c1ccccc1Cl (stereo not given)	4.0	84.4
CC(=O)NC[C@H]1CN(c2ccc(N3CCOCC3)c(F)c2)C(=O)O1	x	-0.8*
O=c1ncn(Cc2cccs2)cc1-c1ccccc1	x	80.9
CC(C)(CNC(=O)Cc1ccsc1)N1CCOCC1	-6.0	95.2
Cn1ccnc1SC(=O)N1c2ccccc2Sc2ccccc21	2.0	117.5
O=C(CC(SC1CCCCC1)C(=O)O)c1ccc(Br)cc1 (stereo not given)	5.0	131.1
SMILES	S aureus helic	Sa growth inh
COc1ccc(C(c2c(C)[nH]c3ccccc23)N2CCOCC2)cc1 (stereo not given)	15.0	1.3*
CCC(C)NC(=O)CSc1nc2ccc(Br)cc2c2nc3ccccc3n12 (stereo not given)	3.0	84.7
Cc1ccc(C(=O)c2oc3ccccc3c2NC(=O)c2cc(=O)c3cc(C)ccc3o2)cc1	x	83.8
Cc1cc(NS(=O)(=O)c2ccccc2)cc(S(=O)(=O)c2ccccc2)c1O	8.0	104.0
CC(=O)N1CCc2cc(NC(=O)NC34CC5CC(CC(C5)C3)C4)ccc21	3.0	94.6
O=C(CN1C(=O)c2ccccc2C1=O)OC1CCOC1=O (stereo not given)	7.0	103.4
CCOc1ccc(N(CC)S(=O)(=O)N2CCCC(C(=O)NCCc3ccccc3OC)C2)cc1 (stereo not given)	x	90.0
S=c1n(CN2CCCC2)nc2sc3ccccc3n12	0.0	38.6*
CCCCN(CC)c1nc(N)c2c(N)nc(SCC(=O)O)cc2c1C#N	-15.0	6.2*
NC(=O)c1nc(-c2cccnc2)nc2c1[nH]c(=O)n2-c1ccccc1	4.0	104.2
CC(C)Cn1[nH]nnc1=S	-9.0	92.0
CC1=C(C(=O)OC2CCCC2C)C(c2ccc(Cl)cc2)NC(=O)N1 (stereo not given)	11.0	27.7*
Cc1noc(C)c1C(=O)Nc1nnc(SCC(=O)O)s1	-12.0	104.3
CCCN1CCC(NN2CCOCC2)CC1	21.0	64.9
FC(F)(F)c1ccc2nc(SCc3ccc(Br)cc3)[nH]c2c1	x	6.8*
O=S(=O)(c1ccc(Cl)cc1)C(F)(F)F	-1.0	96.7
COc1ccc(OC)c(C2=NOC(C(=O)Nc3ccc4c(c3)OCO4)C2)c1 (stereo not given)	11.0	84.8
N#CC(C#N)=NNc1ccc(F)cc1C(F)(F)F	-9.0	-0.7*
Oc1c(C(O)(C(F)(F)F)C(F)(F)F)ccc2cccnc12	13.0	-0.3*
c1ccc(Nc2ncnc3ccccc23)cc1	-13.0	95.8
N#Cc1nccnc1S(=O)(=O)c1cccs1	x	-0.7*
Cc1ccc(-c2cc(C(F)F)nc(S(C)(=O)=O)n2)cc1	3.0	35.8*
CS(=O)(=O)CCC(C(=O)Oc1cccc2cccnc12)N1C(=O)c2ccccc2C1=O (stereo not given)	12.0	0.7*

Compound activity: PubChem, ICCB-Longwood Screening Facility, Harvard Medical School
